Test results published in PubChem BioAssay.
The source made the active and inactive calls. Unless noted, how the calls were made is not given here.

How the values were obtained:
[1] = A549 cell viability effects, profiling panel, calcein-AM fluorescence, 48 h, basal (AID 1162); conditions: higher = more signal; further: test concentration not given here
[2] = adipocyte viability effects, profiling panel, cell-based, 3T3-L1 adipocytes, calcein-AM fluorescence, 48 h, basal (AID 1163); conditions: 3T3-L1 adipocytes viability, higher = more signal; further: test concentration not given here
[3] = HepG2 cell viability effects, profiling panel, calcein-AM fluorescence, 48 h, basal (AID 1164); conditions: higher = more signal; further: test concentration not given here
[4] = MM1S cell viability effects, profiling panel, calcein-AM fluorescence, 48 h, basal (AID 1165); conditions: higher = more signal;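 further: viability of MM1S multiple myeloma cells under basal unstimulated conditions; test concentration not given here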
[5] = basal RPMI8226 viability, no added stimulus, profiling panel, cell-based, calcein-AM fluorescence, 48 h, PK04 Diversity Set (AID 1166); conditions: RPMI8226 myeloma viability, higher = more signal;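 further: cells grown under basal conditions without added stimulus; test concentration not given here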
[6] = basal HepG2 mitochondrial membrane potential changes, profiling panel, cell-based, JC-1 fluorescence, 24 h, 100 nL compound (AID 1167); conditions: higher = more signal; further: test concentration not given here
[7] = basal 3T3-L1 adipocyte mitochondrial potential changes, profiling panel, cell-based, JC-1 fluorescence, 3T3-L1 adipocytes, 24 h, 100 nL compound (AID 1168); conditions: JC-1 mitochondrial fluorescence, higher = more signal, called active from +8 up or from −8 down; further: test concentration not given here
[8] = basal RPMI8226 mitochondrial membrane potential changes, profiling panel, cell-based, JC-1 fluorescence, 24 h, 100 nL compound (AID 1169); conditions: RPMI8226 myeloma, JC-1 mitochondrial potential fluorescence, higher = more signal; further: test concentration not given here
[9] = basal MM1S mitochondrial membrane potential changes, profiling panel, cell-based, JC-1 fluorescence, 24 h, 100 nL compound (AID 1170); conditions: higher = more signal; further: test concentration not given here
[10] = A549 lung cancer cell viability effects, profiling panel, resazurin fluorescence, 24 h, PK04 Diversity Set (AID 1171); conditions: higher = more signal, called active from +8 up or from −8 down; further: test concentration not given here
[11] = HepG2 liver cancer cell viability effects, profiling panel, resazurin fluorescence, 24 h, PK04 Diversity Set (AID 1172); conditions: higher = more signal; further: test concentration not given here
[12] = basal S. cerevisiae growth modulation, no modifier, primary screen, OD600, strain BY4716, 24 h, basal condition (AID 1173); conditions: OD600, 24 h, higher = more signal, called active from +8 up or from −8 down
[13] = MM1S myeloma cell viability, profiling panel, resazurin fluorescence, basal, 24 h, PK04 Diversity Set (AID 1174); conditions: higher = more signal, called active from +8 up or from −8 down;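 further: MM1S multiple myeloma cell line; test concentration not given here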
[14] = biological target: Dihydroorotate dehydrogenase (quinone), mitochondrial (Plasmodium falciparum (isolate 3D7)) (UniProt Q08210); test: PfDHODH enzyme inhibitors, primary screen, biochemical, C-terminal His tag, absorbance 600 nm (AID 1175); conditions: DCIP absorbance 600 nm, higher = more signal, called active from +8 up or from −8 down;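 further: recombinant parasite enzyme with a five histidine tag at its C terminus; test concentration not given here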
[15] = P. aeruginosa biofilm formation inhibitors, primary screen, strain PAO1, LB-PBS medium, absorbance 600 nm (AID 1176); further: test concentration not given here; conditions: P. aeruginosa PAO1 growth/biofilm, A600, 12 h; higher = more signal
[16] = S. cerevisiae RM11-1a growth modifiers, primary screen, strain RM11-1a, OD600, basal, 24 h (AID 1177); conditions: OD600, 24 h, higher = more signal, called active from +8 up or from −8 down;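 further: cultures grown under basal conditions with no added stressor; test concentration not given here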
[17] = E. coli acrAB mutant growth effects, primary screen, E. coli filamentation inducers, strain DRC39, OD650, 24 h (AID 1178); conditions: higher = more signal, called active from +8 up or from −8 down;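 further: growth measured as culture turbidity by optical density at 650 nm; test concentration not given here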
[18] = E. coli acrAB mutant growth effects, primary screen, E. coli filamentation inducers, strain DRC39, OD650, 48 h (AID 1179);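 further: screen aims at cell division blockers that make cells filament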; conditions: E. coli DRC39 delta-acrAB growth, higher = more signal, called active from +8 up or from −8 down
[19] = RPMI8226 myeloma cell viability, profiling panel, resazurin fluorescence, basal, 24 h, PK04 Diversity Set (AID 1180); conditions: higher = more signal;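 further: RPMI8826 multiple myeloma cell line at 5000 cells per well; test concentration not given here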
[20] = biological target: E3 ubiquitin-protein ligase XIAP (Homo sapiens) (UniProt P98170); test: XIAP binders, primary screen, biophysical, small-molecule microarray, fluorescence 635 nm (AID 1181); conditions: small-molecule microarray binding, higher = more signal;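 further: score merges 667 nm emission and signal to noise over triplicate slides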
E3 ubiquitin-protein ligase XIAP (Homo sapiens), sequence (P98170 whole entry, looked up): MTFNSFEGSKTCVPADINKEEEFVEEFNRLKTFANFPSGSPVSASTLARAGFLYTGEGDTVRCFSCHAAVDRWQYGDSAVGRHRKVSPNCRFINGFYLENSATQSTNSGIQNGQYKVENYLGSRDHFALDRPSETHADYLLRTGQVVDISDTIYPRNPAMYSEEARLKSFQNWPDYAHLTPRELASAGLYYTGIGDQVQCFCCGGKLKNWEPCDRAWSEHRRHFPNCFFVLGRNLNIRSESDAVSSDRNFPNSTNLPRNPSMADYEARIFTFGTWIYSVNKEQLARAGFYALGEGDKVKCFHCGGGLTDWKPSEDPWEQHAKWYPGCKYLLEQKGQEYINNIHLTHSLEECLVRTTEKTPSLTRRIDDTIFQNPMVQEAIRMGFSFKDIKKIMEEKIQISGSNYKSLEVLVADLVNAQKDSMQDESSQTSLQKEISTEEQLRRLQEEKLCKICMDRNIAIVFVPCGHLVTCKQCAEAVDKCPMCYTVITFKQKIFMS

Dihydroorotate dehydrogenase (quinone), mitochondrial (Plasmodium falciparum (isolate 3D7)), sequence (Q08210 whole entry, looked up): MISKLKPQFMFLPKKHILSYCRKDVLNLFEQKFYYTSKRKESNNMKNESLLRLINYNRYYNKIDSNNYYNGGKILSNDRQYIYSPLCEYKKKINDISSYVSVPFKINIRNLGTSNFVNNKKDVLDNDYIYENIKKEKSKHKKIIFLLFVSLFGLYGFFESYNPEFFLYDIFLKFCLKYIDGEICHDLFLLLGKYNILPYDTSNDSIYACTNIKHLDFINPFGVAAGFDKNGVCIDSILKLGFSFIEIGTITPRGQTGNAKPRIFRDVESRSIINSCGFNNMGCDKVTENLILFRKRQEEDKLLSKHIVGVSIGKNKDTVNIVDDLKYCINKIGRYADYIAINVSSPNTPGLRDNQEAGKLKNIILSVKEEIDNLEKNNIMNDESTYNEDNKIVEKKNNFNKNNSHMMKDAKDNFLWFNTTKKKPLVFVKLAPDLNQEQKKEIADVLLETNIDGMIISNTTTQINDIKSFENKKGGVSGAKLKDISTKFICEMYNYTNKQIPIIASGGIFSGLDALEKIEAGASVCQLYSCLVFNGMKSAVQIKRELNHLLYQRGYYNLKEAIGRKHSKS

| SMILES | z-score [1] | z-score [2] | z-score [3] | z-score [4] | z-score [5] | z-score [6] | z-score [7] | z-score [8] | z-score [9] | z-score [10] | z-score [11] | z-score [12] | z-score [13] | composite z-score [14] | z-score [15] | z-score [16] | z-score [17] | z-score [18] | z-score [19] | composite z-score [20] |
| --- | --- | --- | --- | --- | --- | --- | --- | --- | --- | --- | --- | --- | --- | --- | --- | --- | --- | --- | --- | --- |
| CCCNC(=O)[C@@H]1c2ccccc2C(=O)N(Cc2ccccc2OC)[C@H]1c1ccc(CO)cc1 | 2.28 | -0.272 | 1.52 | 0.513 | 0.349 | 1.67 | 0.776 (inactive) | 0.182 | -0.565 | -0.0906 (inactive) | -0.314 | -0.42 (inactive) | -1.32 (inactive) | -0.486 (inactive) | -0.0933 (inactive) | 0.262 (inactive) | 0.324 (inactive) | 0.285 (inactive) | -0.694 | -0.113 |
| [N-]=[N+]=NCc1ccccc1[C@@H]1OC(c2ccc(OCCCO)cc2)=N[C@]1(CCS(=O)(=O)c1ccccc1)C(N)=O | 0.338 | -0.676 | 0.834 | 0.369 | 0.102 | -1.67 | -0.0551 (inactive) | -0.875 | -1.16 | -0.174 (inactive) | -0.493 | -0.583 (inactive) | -0.163 (inactive) | -0.449 (inactive) | -0.651 (inactive) | 0.573 (inactive) | 0.0745 (inactive) | 0.859 (inactive) | 0.0529 | 0.243 |
| O=C1C2C=CC(C(O)c3cc(C(F)(F)F)cc(C(F)(F)F)c3)N(Nc3ccccc3)C2C(=O)N1c1ccccc1 (stereo not given) | 1.3 | -1.48 | 0.662 | -2.24 | -3.52 | -4.32 | -1.36 (inactive) | -0.982 | -0.994 | 0.626 (inactive) | -0.621 | -3.15 (inactive) | -1.87 (inactive) | 0.399 (inactive) | 1.41 (inactive) | 0.596 (inactive) | -0.921 (inactive) | -0.284 (inactive) | -2.49 | 0.0191 |
| N#Cc1ccc(C(O)C2C=CC3C(=O)N(c4ccccc4)C(=O)C3N2Nc2ccccc2F)cc1 (stereo not given) | 0.545 | -1.05 | -0.245 | 0.755 | -0.406 | -0.776 | -0.872 (inactive) | 0.585 | -0.0841 | 0.0801 (inactive) | 1.46 | -2.13 (inactive) | 0.55 (inactive) | 0.775 (inactive) | 0.0083 (inactive) | -0.402 (inactive) | -0.227 (inactive) | 0.692 (inactive) | 0.148 | 0.205 |
| [N-]=[N+]=Nc1ccccc1C[C@@]1(C(=O)N2CCCCC2)N=C(c2ccc(OCCCO)cc2)O[C@@H]1c1ccccc1N=[N+]=[N-] | -0.911 | 0.0245 | -1.7 | -3.47 | -4.35 | -1.21 | -0.923 (inactive) | -1.3 | -2.21 | -0.797 (inactive) | -0.45 | -0.893 (inactive) | -2.09 (inactive) | -0.0853 (inactive) | 0.578 (inactive) | 1.48 (inactive) | 0.472 (inactive) | 0.208 (inactive) | -3.1 | -0.0102 |
| C[N+](C)(C)CCCC[C@@H]1NC(=O)[C@@H]2C[C@H](C(=O)NCCCCCCNC(=O)CS)[C@H](c3ccc(O)cc3)N2C1=O | -0.617 | -0.0068 | -0.0675 | -0.14 | -0.385 | 0.439 | -0.888 (inactive) | -0.111 | -0.432 | -0.382 (inactive) | -0.206 | 1.4 (inactive) | -0.387 (inactive) | -0.206 (inactive) | -0.282 (inactive) | 0.144 (inactive) | -0.253 (inactive) | -0.135 (inactive) | -0.437 | -0.0911 |
| CN(C)CCCCCCNC(=O)[C@@H]1C[C@@H]2C(=O)N[C@@H](CCCC[N+](C)(C)C)C(=O)N2[C@@H]1c1ccc(O)cc1 | -0.974 | 0.334 | -0.646 | -1.51 | 0.131 | -0.108 | -0.302 (inactive) | 0.185 | -0.313 | -0.994 (inactive) | -0.916 | -0.661 (inactive) | -1.07 (inactive) | -1.06 (inactive) | -0.0212 (inactive) | -0.0569 (inactive) | 0.301 (inactive) | 0.575 (inactive) | -0.746 | 0.0785 |
| C=CCC(OC(C)=O)[C@@H]1[C@@H](N(Cc2ccc(-c3cccc(C(F)(F)F)c3)o2)C(=O)Cc2ccc(OC)cc2)c2cc(OCCCO)ccc2N1C(=O)c1ccc2ccccc2c1 (stereo not given in full) | -0.138 | 1.13 | -0.589 | 0.269 | -0.738 | 2.15 | -0.75 (inactive) | -0.442 | 0.675 | -0.186 (inactive) | -0.29 | -1.44 (inactive) | 0.598 (inactive) | 0.165 (inactive) | -0.841 (inactive) | 0.0979 (inactive) | 0.751 (inactive) | 0.489 (inactive) | 0.187 | 0.144 |
| C=C(/C(=C/C[C@H](OC(C)=O)c1ccc(OCCO)cc1)c1cc(C(=O)OC)ccc1OC)C(C)C | 1.32 | 0.0952 | 0.861 | -3.04 | -2.43 | 2.82 | -0.0331 (inactive) | -0.669 | -0.631 | 1.05 (inactive) | 1.5 | -0.962 (inactive) | 0.012 (inactive) | -0.858 (inactive) | 0.613 (inactive) | -0.0571 (inactive) | 0.483 (inactive) | 0.232 (inactive) | 0.0628 | -0.307 |
